FMDV antiviral: antivirals against foot and mouth disease virus. hit rate 1.2% among 410,000. Potency, µM (titrated, usually from 57.9 µM), without a hit: at the highest dose activity change, negative = inhibition, most hits filed as inhibitors. FMDV antiviral cell-based qHTS; calls by dose curve; tested in HEK293T cells; note: read-out not given here; potency is the fitted concentration of half-maximal effect; nearly all actives have a fitted effect of over 45% in size
FBPA Giardia inh: blocks Giardia fructose-bisphosphate aldolase activity; Potency, µM (highest dose often 59.6 µM), for inactives: at the top dose activity, negative = inhibition, most hits filed as inhibitors; A8B2U2; hit rate 0.71% among 290,000; purified Giardia FBPA; note: potency is the fitted concentration of half-maximal effect; nearly all actives have a fitted effect of over 55% in size
Target sequence (A8B2U2 whole entry, looked up): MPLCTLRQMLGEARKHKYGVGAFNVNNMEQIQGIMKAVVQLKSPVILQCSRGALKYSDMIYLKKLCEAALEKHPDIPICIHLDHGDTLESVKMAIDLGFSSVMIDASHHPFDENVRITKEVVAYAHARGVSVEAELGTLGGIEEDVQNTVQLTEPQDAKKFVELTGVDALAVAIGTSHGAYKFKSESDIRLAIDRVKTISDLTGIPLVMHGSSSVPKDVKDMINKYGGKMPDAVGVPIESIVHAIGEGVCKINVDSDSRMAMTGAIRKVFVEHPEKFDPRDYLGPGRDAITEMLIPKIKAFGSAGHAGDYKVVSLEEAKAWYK
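Giardia FBPA (40 nM reagent) was preincubated 10 min at RT with compound (up to 57.5 uM final), then substrate plus GAPDH/TPI/NAD/arsenate coupling system with diaphorase/resazurin was added; resorufin fluorescence (525/598 nm) was read after 20 min.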
VACV mCherry inh: vaccinia inhibition (mCherry reporter) | Potency, µM (series often up to 36.5 µM), inactives show top-dose activity change, negative = inhibition, hits mostly inhibitors | AID 720579 | hit rate 0.63% among 310,000 | Vaccinia virus mCherry reporter infection, fluorescence; calls by dose curve; tested in A549 cells; note: potency is the fitted concentration of half-maximal effect; nearly all actives have a fitted effect of over 35% in size
HCV inhibitor: inhibitors of hepatitis C virus infection; Huh7.5.1 HCVcc-Cre infection, luciferase reporter, 44 h; Potency, µM (top dose mostly 41.8 µM), for inactives: at the top dose activity change, negative = inhibition, actives largely listed as inhibitors; hit rate 3.4% among 340,000; note: potency is the fitted concentration of half-maximal effect
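Seed cells (1,000/well) for 4 h; treat with compound and infect with HCVcc-Cre, moi about 0.5. Incubate 44 h, then detect luciferase activity.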
VACV Venus inh: inhibitors of vaccinia virus (Venus reporter); hit rate 0.46% among 330,000; AID 720580; Potency, µM (doses to about 36.5 µM), inactives show at the highest dose activity change, negative = inhibition, usual class: inhibitors; Vaccinia virus Venus reporter expression, fluorescence; calls by dose curve; tested in A549 cells; note: potency is the fitted concentration of half-maximal effect; nearly all actives have a fitted effect of over 30% in size
HCMV inh: inhibitors of human cytomegalovirus. HFF cells, HCMV-luciferase reporter, 72 h; active compounds read low. activity change, negative = inhibition, % at 57.5 µM. hit rate 4.5% among 410,000. AID 1259415; in the data active = activity change below about -60%; inconclusive = no clear call, values can overlap the other calls; inactive = above about -39%
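Two compound doses tested in HFFs infected with HCMV-luciferase, MOI 1 PFU/cell, 72 h at 37C. Lysate luminescence read with OneGlo; data normalized against buffer-only and 10uM Salinomycin inhibitor controls.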
Numbers without * were called inactive; i = inactive; u = inconclusive; x = no result given; [ ] = another dose, or the depositor's remark. Shown are actives, neighbours in structure and some others; about 7.5% of the full set was active somewhere. Unless noted, calls come from the whole dose curve; as a rule, active = well fitted curve in the direction sought with a large enough effect; inconclusive = small, poorly fitted or top-dose-only effect, or another doubt; inactive = no such curve, though single readings can be large; an effect the other way counts as inactive or inconclusive. % is set by controls: 0 for no effect and ±100 for the full control effect.

SMILES	FMDV antiviral	FBPA Giardia inh	VACV mCherry inh	HCV inhibitor	VACV Venus inh	HCMV inh
Cc1ccccc1-n1ncc2c(SCC(=O)N3c4ccccc4CC3C)ncnc21 (stereo not given)	x	-16%	-23%	u	u	-67*
COc1ccccc1/C=N/NC(=O)CSc1cc(C)nc2ccccc12	-27%	-2%	-7%	-28%	-19%	-82*
CN(C)/[N+]([O-])=N/Oc1cc(O/[N+]([O-])=N/N2CCCC2CO)c([N+](=O)[O-])cc1[N+](=O)[O-] (stereo not given)	x	-10%	x	x	x	x
CCc1cc2c(cc3c(=O)n(CC(=O)NC4CCCCC4)nc(CC)n32)s1	18%	x	-11%	x	-11%	u
OCc1nc2ccccc2n1CCCCOc1ccccc1	4%	x	-12%	-15%	-10%	30
COc1ccc(NC(=O)Cn2c(=O)n(-c3cc(C)cc(C)c3)c(=O)c3oc4ccccc4c32)cc1OC	-8%	x	-4%	x	-16%	-84*
COc1ccc2c(c1)[C@@H](NC(=O)OCc1ccccc1)[C@H](C)[C@@H](c1ccccc1)N2C(=O)Nc1ccc(C(F)(F)F)cc1	x	x	x	x	x	-36
CC(=O)Nc1cccc(NC(=O)CC2(C)N=C(c3cccc(Br)c3)N(C)O2)c1 (stereo not given)	x	x	x	x	x	-13
CCN(CC)C(=O)CN(c1cc2c(cc1OC)oc1ccccc12)S(=O)(=O)c1ccccc1	16%	-1%	x	10µM*	u	24
Clc1ccc(-c2noc(-c3cccnc3NCc3ccco3)n2)cc1	45%	x	-18%	x	-6%	82
Cc1ccc(-c2nc(CCNC(=O)C(=O)Nc3ccc(C)c(C)c3)cs2)cc1	-18%	x	-6%	x	-9%	89
O=C(N/N=C/c1ccc[nH]1)c1cccc([N+](=O)[O-])c1	11%	-23%	-14%	3.5µM*	-15%	-5
COCCS(=O)(=O)N(Cc1ccccc1)[C@H](C(=O)OC)C(C)C	-23%	x	i	3%	-5%	5
CC1CCCCN1c1nnc(NC(=O)Nc2ccccc2F)s1 (stereo not given)	-12%	x	-10%	x	-7%	12
CC(=O)Nc1ccc(C(=O)CCl)cc1	28µM*	x	-8%	-24%	-21%	-2
CCOc1ccc(-n2nc3ccc(NC(=O)Cc4ccccc4)cc3n2)cc1	22µM*	x	-29%	x	-16%	-107*
Cc1cc(Cl)cc(Br)c1OCCCN1C(=O)NC(C)(C)C1=O	-25%	2%	x	-24%	x	2
COn1c(-c2ccccc2)nc2c1CCc1c-2no[n+]1[O-]	0%	4%	x	3%	-24%	-80*
CC(c1ccco1)N(C(=O)c1cc(Cl)cc(Cl)c1)c1ccccn1 (stereo not given)	15%	8%	-17%	-25%	-3%	-62*
CC(C)(C)C(=O)Cn1ncc(N2CCCC2)c(Br)c1=O	25%	-7%	x	-4%	2%	67
CN(C)N=C1c2cc(S(=O)(=O)N(C)C)ccc2-c2ccc(S(=O)(=O)N(C)C)cc21	-12%	x	x	u	x	0
C=CCNc1oc(-c2cccc3ccccc23)nc1C#N	x	5%	-22%	6.3µM*	u	7
O=C(c1ccc(Cl)cc1)N1CCC(=O)N(C(CO)Cc2ccccc2)CC1 (stereo not given)	-13%	x	-13%	-25%	-6%	2
COc1cccc(-c2nc(NCCN3CCOCC3)c3ccccc3n2)c1O	-16%	3%	x	10µM*	x	14
Cc1ccc(/C=N/NC(=O)CNC(=O)COc2ccccc2)cc1	0%	6%	i	2%	-23%	-61*
CC(NC(=O)Cc1ccsc1)c1ccc(F)cc1 (stereo not given)	12%	9%	-24%	14%	-10%	14
S=C(Nc1cc(Cl)ccc1Oc1ccccc1)N1CCN(c2ccccn2)CC1	-5%	-3%	i	11µM*	-27%	-78*
COc1ccc(N(C(C)C(=O)N2CCC(Cc3ccccc3)CC2)S(C)(=O)=O)cc1 (stereo not given)	11µM*	-6%	-27%	8.9µM*	-24%	-74*
COc1ccc2c3c(n(C)c2c1)[C@@H](CO)N(S(=O)(=O)c1ccccc1)CC31CCN(C)CC1	x	x	x	x	x	81
CCc1c(C)nc2ncnn2c1NCCc1ccc(OC)cc1	11µM*	-9%	x	5.6µM*	x	-92*
